DT40 TDP1 no CPT – qHTS for Inhibitors of human tyrosyl-DNA phosphodiesterase 1 (TDP1): qHTS in cells in absence of CPT | DT40 Tdp1-/- hTDP1 cells, no CPT, ATP luminescence, 48 h | Potency, µM (highest dose often 46.2 µM), without a hit: at the highest dose activity change, negative = growth inhibition, hits mostly inhibitors | actives 15% (n = 420,000) | AID 686978, 2013; note: potency is the fitted concentration of half-maximal effect; % is set by controls: 0 for no effect and ±100 for the full control effect; nearly all actives have a fitted effect of over 55% in size
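Chicken DT40 Tdp1-/- cells stably complemented with human TDP1 were seeded at 400 cells/well with DMSO in place of 20 nM camptothecin. After compound pinning, cells grew at least 48 hr at 37 °C; viability read by CellTiter-Glo luminescence.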
TDP1 cell CPT – qHTS for Inhibitors of human tyrosyl-DNA phosphodiesterase 1 (TDP1): qHTS in cells in presence of CPT. chicken DT40 Tdp1-/-;hTDP1 cells + 20 nM CPT, ATP luminescence, 48 h. Potency, µM (doses to about 46.2 µM), for inactives: top-dose activity change, negative = growth inhibition, most hits filed as inhibitors. actives 12% (n = 420,000). AID 686979, 2013; note: potency is the fitted concentration of half-maximal effect; % is set by controls: 0 for no effect and ±100 for the full control effect; nearly all actives have a fitted effect of over 55% in size
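Chicken DT40 Tdp1-/- cells stably complemented with human TDP1 were seeded at 400 cells/well in medium containing 20 nM camptothecin, exposed to pin-transferred compounds, and grown at 37 °C for at least 48 hr. Viability was read as ATP luminescence.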
D3 antag – qHTS of D3 Dopamine Receptor Antagonist: qHTS | D3R cells, DiscoveRx beta-arrestin luminescence, antagonist mode; hits give low values | max response, negative = inhibition, % | actives 2.5% (n = 360,000) | AID 652054, 2013; in the data active = max response below about -50%; inconclusive = no clear call, values can overlap the other calls; note: % is set by controls: 0 for no effect and ±100 for the full control effect
Target sequence (P35462 whole entry, looked up): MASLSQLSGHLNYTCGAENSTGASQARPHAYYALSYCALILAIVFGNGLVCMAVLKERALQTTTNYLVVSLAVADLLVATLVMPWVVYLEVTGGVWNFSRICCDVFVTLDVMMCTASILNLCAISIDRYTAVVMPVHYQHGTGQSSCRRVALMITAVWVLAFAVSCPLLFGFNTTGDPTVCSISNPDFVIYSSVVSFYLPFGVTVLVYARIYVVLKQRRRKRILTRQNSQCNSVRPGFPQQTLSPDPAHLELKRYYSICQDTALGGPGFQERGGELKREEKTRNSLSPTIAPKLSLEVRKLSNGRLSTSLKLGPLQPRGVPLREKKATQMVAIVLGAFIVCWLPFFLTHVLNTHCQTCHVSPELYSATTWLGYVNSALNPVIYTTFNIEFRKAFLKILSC
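Cells plated overnight at 1500 cells/well, then exposed to library compounds with dopamine controls for 90 minutes at 37 degrees C. DiscoveRx reagent added for 30–60 minutes at room temperature; luminescence read, quantitative HTS format.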
D3 ag – qHTS of D3 Dopamine Receptor Agonist: qHTS; D(3) dopamine receptor (Homo sapiens), P35462; D3R DiscoveRx beta-arrestin cells, luminescence, 90 min; max activation, %; actives 0.58% (n = 410,000); AID 652048, 2013; in the data active = max activation above about 30%; note: 0% is about no effect
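Cells at 1500/well, incubated overnight, then treated with pinned compounds (dopamine as control) for 90 min at 37 degrees C. DiscoveRx reagent added for 30 - 60 minutes at room temperature; luminescence read.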
ClpP mod – qHTS Assay for Activators of ClpP | purified B. subtilis ClpP, FRET peptide cleavage, 20 min | actives 1.9% (n = 340,000) | Potency, µM (doses to about 57.5 µM), without a hit: at the top dose activity change, negative = active; active = well fitted falling curve with a large enough effect; inconclusive = small, poorly fitted or top-dose-only effect; inactive = no such curve, though single readings can be large or run the other way; note: potency is the fitted concentration of half-maximal effect; the source files actives as falling curves though it sought activators and does not explain the sign; nearly all actives have a fitted effect of over 65% in size
Target sequence (P80244 whole entry, looked up): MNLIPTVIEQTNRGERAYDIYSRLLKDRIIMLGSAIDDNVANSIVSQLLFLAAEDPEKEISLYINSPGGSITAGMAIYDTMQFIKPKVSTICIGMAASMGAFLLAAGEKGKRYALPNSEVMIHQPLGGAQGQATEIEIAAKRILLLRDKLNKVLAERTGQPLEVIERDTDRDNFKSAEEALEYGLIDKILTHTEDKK
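Purified B. subtilis ClpP, 10 microg/mL final in Tris/HCl pH8 with KCl, BSA, glycerol and Tween-20, cleaved an Abz/nitrotyrosine-quenched decapeptide. Fluorescence (ex 320, em 430) was read at 0 and 20 min at room temperature. Delta was normalized to 5.8 microM ADEP and DMSO/no-enzyme controls.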
IL1B secr inh – qHTS for Inhibitors of Inflammasome Signaling: IL-1-beta AlphaLISA Primary Screen | THP-1 LPS/ATP IL-1B secretion, AlphaLISA, 16 h; hits give low values | activity change, % at 57.5 µM | actives 4.7% (n = 360,000); in the data active = activity change below about -50%; inconclusive = mostly about -30% to -49%; note: % is set by controls: 0 for no effect and ±100 for the full control effect
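Secreted IL-1B measured by AlphaLISA bead assay after 16 h compound exposure of THP-1 cells; compounds (final up to 57.5 uM) added 1 h before LPS (250 ng/mL) and ATP (1.25 mM) stimulation; lower signal means less secretion.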
An asterisk follows results filed as active; ? = inconclusive; . = no result given. The list is not random: actives were taken first. Their share in the collection is about 21%. Unless noted, calls come from the whole dose curve; as a rule, active = well fitted inhibition curve with a large enough effect; inconclusive = small, poorly fitted or top-dose-only effect; inactive = flat fitted curve, though single readings scatter.

SMILES	DT40 TDP1 no CPT	TDP1 cell CPT	D3 antag	D3 ag	ClpP mod	IL1B secr inh
O=C(NC1CCCCC1)c1ccc2c(c1)sc1nc(-c3ccccc3)cn12	10µM*	?	.	-2	-27%	.
C=CCOc1ccccc1CNCCCN1CCOCC1	0%	1%	-59*	-14	-3%	3
Cc1cccc(NC(=O)c2nc[nH]c2C(=O)NC[C@H](C)O)c1	?	-20%	?	-1	2%	-28
COC1=C2C[C@H](C)C[C@H](OC)[C@@H](O)[C@@H](C)C=C(C)[C@H](OC(N)=O)[C@@H](OC)C=CC=C(C)C(=O)NC(=CC1=O)C2=O	0.025µM*	0.079µM*	.	.	-23%	.
COc1ccc(C(=O)NCC2(c3ccccc3)CCOCC2)cc1[N+](=O)[O-]	29µM*	?	4	-5	-1%	20
O=C(Nc1cccc(S(=O)(=O)N2CCCCC2)c1)c1ccccc1NS(=O)(=O)c1ccc(F)cc1	21µM*	?	0	-2	32µM*	0
COc1ccc(C(=O)C2CCCN(C(=O)c3c4c(nn3C)CCCC4)C2)cc1F (stereo unspecified)	?	-25%	-13	-4	.	0
C=CCSc1nc(-c2ccc(OC)cc2)c(C#N)c(=O)n1CC=C	26µM*	16µM*	3	2	.	-102*
COc1ccccc1CC1(C)C(=O)Nc2ccc(S(=O)(=O)NC3CCCCC3)cc21 (stereo unspecified)	?	21µM*	0	-14	-23%	-5
CC(C)Nc1nc(Cl)nc(N(C#N)CN2C(=O)c3ccccc3S2(=O)=O)n1	18µM*	26µM*	-25	-21	1%	?
Cc1cccc(NC(=O)CN(C)C(=O)/C=C/c2ccccc2)c1C	-26%	8%	-24	-7	-2%	-17
CCc1ccc(-c2nc(SCC(=O)NC3CC3)n[nH]2)cc1	-10%	14%	1	10	.	49
Cc1cccc(CSC2=NCCN2C(=O)c2ccc(S(=O)(=O)N(C)C)cc2)c1	23µM*	?	-6	-2	-1%	-1
CCCC(=O)NC1=C(C#N)C2(CCCCC2)Cc2ccccc21	-29%	-10%	-27	-7	-2%	-10
CCOC(=O)c1ccc(OS(=O)(=O)c2ccccc2)c(OC)c1	?	21µM*	3	-3	1%	8
CCC(C)(C)NC(=O)C(c1ccncc1)N(C(=O)c1sc(C)nc1C)c1ccc(C)cc1 (stereo unspecified)	?	-9%	16	1	1%	31
N#C/C(=C(/O)COC(=O)CCC1CCCCC1)c1nc2ccccc2[nH]1	4.1µM*	5.2µM*	-20	-2	-4%	-85*
COc1ccc(CN2C(=O)C(CC(=O)NCCc3ccccn3)CC(C(=O)N(C(C)C)C(C)C)=C2C)cc1 (stereo unspecified)	?	?	-13	-6	-2%	12
CCN1/C(=C2/SC(=S)N(NC(C)=O)C2=O)Sc2ccc(Cl)cc21	18µM*	?	5	1	-23%	-13
CC(C)CCNC(=O)c1ccc2c(c1)NC(=O)C(CS(=O)(=O)Cc1cccc(Br)c1)N2 (stereo unspecified)	?	-27%	.	-23	?	.
CCc1ccc2[nH]c(=O)c(CN(CCN(C)C)C(=O)Nc3ccccc3OC)cc2c1	?	?	0	-1	28µM*	?
Cc1cccc(N2CCN(S(=O)(=O)c3cccs3)CC2)c1C	4%	0%	-6	-8	.	?
Cc1nc2ccc(NC(=O)c3ccccc3)cc2s1	16%	?	-14	-2	-3%	-12
Cc1ccc(NC(=S)NCc2ccccc2)cc1S(=O)(=O)N1CCCCC1	?	?	-2	-4	0%	-22
O=C(c1cc(C(F)(F)F)cc(C(F)(F)F)c1)N1CCC2(CCCN(c3ccccc3)C2)CC1	-15%	4%	.	.	.	.
SMILES	DT40 TDP1 no CPT	TDP1 cell CPT	D3 antag	D3 ag	ClpP mod	IL1B secr inh
O=C(NC1CCCCC1)C(c1ccncc1)n1c(=O)c(-c2ccccc2)nc2ccccc21 (stereo unspecified)	-25%	-17%	-15	-11	4%	3
CCN(CC)S(=O)(=O)c1cccc(-c2nnc(SC(C)C(=O)NCCC3=CCCCC3)o2)c1 (stereo unspecified)	26µM*	?	-19	-3	-1%	-24
CC(=O)Nc1ccc(NC(=O)C2(C)Cc3c(-c4cccc(C(N)=O)c4)ccnc3O2)cc1 (stereo unspecified)	-9%	9%	-13	1	2%	7
CC1(C(=O)Nc2cccc(OC(F)(F)F)c2)Cc2c(-c3cccc(C(N)=O)c3)ccnc2O1 (stereo unspecified)	21µM*	?	6	2	-1%	17
Cc1cccc(/C=N\Nc2cn[nH]c(=O)c2Cl)c1	-18%	?	-82*	-3	-1%	-3
CCCCC(=O)N1C/C=C\C(c2ccc(OC)cc2)N(Cc2ccc(F)cc2)C(=O)C1 (stereo unspecified)	?	?	0	-19	-4%	12
Cc1cc(Cl)ccc1NC(=S)NCc1ccc(F)cc1	?	3%	-6	-1	-2%	-56*
CC[C@@]1(C(=O)OC)N[C@H](CN(C)S(=O)(=O)c2ccccc2)[C@@H]2C(=O)N(C)C(=O)[C@@H]21	-10%	-1%	12	34*	0%	4
Cc1cc(=O)oc2cc(OCC(=O)NC3CCCC3)ccc12	-4%	-12%	3	10	5%	-2
Cc1ccc(CNC(=O)c2nc(SCc3ccccc3F)ncc2Cl)cc1	?	?	.	-10	-16%	.
CC1=C(C(=O)Nc2ccc(Cl)cc2)C(c2cccs2)n2nnnc2N1 (stereo unspecified)	-20%	-19%	16	0	-1%	-12
O=C(Nc1cccc(F)c1)N1CCCC2(CCN(C(=O)c3ccncc3)CC2)C1	0.15µM*	0.13µM*	.	.	.	.
O=C(Cn1cnc2c(nc3n2CCCCC3)c1=O)Nc1ccc(F)cc1	-3%	-6%	.	-9	1%	.

Screening results from PubChem.
